PLCg1 inh: inhibitors of human phospholipase C gamma1; purified PLC-gamma1, fluorogenic substrate, fluorescence; inhibition, % at 12.2 µM; hit rate 0.84% among 370,000; AID 720700; in the data active = inhibition above about 9.5%
ADAM10 inh: inhibits human ADAM10. hit rate 0.62% among 370,000. recombinant ADAM10, EDANS/DABCYL FRET peptide cleavage, 3 h. inhibition, % at 7 µM;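 active = inhibition above a per-campaign cutoff equal to the mean of compounds falling between control-based bounds plus 3 SD, cut at about 20% in these data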
PLCb3 inh: inhibitors of human phospholipase C beta3 | inhibition, % at 12.2 µM | hit rate 0.18% among 370,000 | Q01970 | Purified PLC-beta3, fluorogenic substrate, fluorescence; in the data active = inhibition above about 11%
proKLK7 act: activates the human kallikrein-7 zymogen; AID 652039; hit rate 0.9% among 370,000; activation, % at 7 µM; P49862; purified proKLK7, EDANS-DABCYL substrate fluorescence; 100% is mature enzyme control, 0% vehicle;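 active = activation above the mean of all tested compounds plus 3 SD, computed per campaign excluding outliers beyond control limits, cut at about 13% in these data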
Target sequence (P49862 whole entry, looked up): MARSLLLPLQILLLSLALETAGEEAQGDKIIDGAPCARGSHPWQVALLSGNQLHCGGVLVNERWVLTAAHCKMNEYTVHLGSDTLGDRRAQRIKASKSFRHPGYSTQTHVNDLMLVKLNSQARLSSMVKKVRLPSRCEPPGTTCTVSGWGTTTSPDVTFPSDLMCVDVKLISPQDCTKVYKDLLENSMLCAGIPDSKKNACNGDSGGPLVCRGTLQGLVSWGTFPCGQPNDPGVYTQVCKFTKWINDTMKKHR
ADAM17 inh: inhibits human ADAM17. hit rate 0.83% among 370,000. recombinant ADAM17, EDANS/DABCYL FRET peptide cleavage. inhibition, % at 6.95 µM. AID 720648;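 active = inhibition above the mean of compounds lying between control limits plus 3 SD, set per campaign, cut at about 8.5% in these data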
KLK7 act conf: confirmation of human kallikrein-7 zymogen activators | activation, % at 7 µM | purified proKLK7, EDANS-DABCYL substrate fluorescence; scaled: vehicle 0, mature enzyme 100 | shares compounds with proKLK7 act | hit rate 68% among 3,200 | AID 686949;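 active = activation, as change over the incubation, above the mean of all tested compounds plus 3 SD, cut at about 13% in these data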
EDANS interfere: optically interferes with EDANS-DABCYL signal, flagging KLK7 hits. activation, % at 7 µM. hit rate 80% among 3,200. shares compounds with proKLK7 act. EDANS-DABCYL substrate fluorescence interference, no enzyme, 4 h; solvent 0%, active enzyme control 100%. AID 686952;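 active = activation above the all-compound mean plus 3 SD, ignoring values outside control-based bounds, cut at about 4.8% in these data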;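 also: value is the 4 h activation minus the activation read at time zero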
EDANS interf: EDANS fluorescence interference in dose response, no enzyme; hit rate 20% among 250; shares compounds with proKLK7 act; AID 720493; EDANS-DABCYL peptide fluorescence interference; EC50, µM;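 active = compounds that raise the fluorescence signal in this interference counterscreen, with EC50 at or below 10 µM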;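 also: intact quenched peptide substrate alone read at 355 nm excitation and 520 nm emission; signal is fluorescence gain from T0 to T4 after four hours at room temperature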
Each line names hits and unclear results; the compound was inactive in the other large screens (follow-up assays come after a bar, where shown). Most compounds without a hit are left out; they make up all but 2.9% or so of the library.

CCc1ccc(NC(=O)CSc2nnc(-c3cnccn3)n2C)cc1	none
CN1c2ccc(Cl)cc2C(=O)NC1C1CC=CCC1 (stereo not drawn)	proKLK7 act 14 | KLK7 act conf inactive | EDANS interfere inactive
CCCN1C(=O)C2(OCCO2)c2cc(Cl)ccc21	none
CCc1nc2c(OCc3ccc(C(F)(F)F)cc3)cccn2c1N(C)C(=O)c1ccncc1	none
CN1CCN(C(=O)C2=C[C@@H](c3csc4ccccc34)C[C@@H](OCc3ccc(CO)cc3)O2)CC1	none
CCCCN(C)Cc1c(O)ccc2c(-c3ccccc3)cc(=O)oc12	proKLK7 act 17.3 | KLK7 act conf 17.4 | EDANS interfere 22.9
COc1ccc2oc(-c3ccco3)cc(=O)c2c1	proKLK7 act 57 | KLK7 act conf 74 | EDANS interfere 71
CNS(=O)(=O)c1ccc2c3c(cccc13)C(=O)N2	proKLK7 act 48.8 | KLK7 act conf 61.1 | EDANS interfere 71.5
CCOC(=O)CC(=O)CSc1nc2c(cc1C#N)CCCCCC2	proKLK7 act 13 | KLK7 act conf 60 | EDANS interfere 58
CC(=O)c1ccc(OC2(C)CCN(Cc3csc4ccccc34)C2)cc1 (stereo not drawn)	none
O=c1oc2ccccc2cc1-c1nc2ccccc2o1	proKLK7 act 88.5 | KLK7 act conf 74.2 | EDANS interfere 85.8
COc1ccc(C=NNc2nc3ccccc3s2)cc1	none
COC(=O)[C@@]12C[C@@H](CC(=O)NCc3ccccc3)C(=O)N(Cc3ccc4c(c3)OCO4)C1=CCC(C)(C)C2	none
O=C(CSc1n[nH]c(-c2ccccc2)n1)Nc1ccc(F)cc1F	none
C=CCN1[C@@H](Cc2ccccc2)COc2cccc(F)c2S1(=O)=O	none
N#Cc1cc2c(=O)n3ccccc3nc2n(Cc2cccnc2)c1=O	none
COc1ccc(C2C3=C(CCCC3=O)Nc3nc(C(F)(F)F)nn32)c(OC)c1OC (stereo not drawn)	proKLK7 act 23 | KLK7 act conf 38 | EDANS interfere 36
CCCCN1CC[C@H]2C=CC[C@@H](C(=O)Nc3nccs3)[C@H]2C1=O	none
CCn1c(/C=C/c2ccccc2)nc2ccccc21	none
CCCC1CCC2(CC1)CCC2OC(=S)Nc1cccc(I)c1 (stereo not drawn)	none (no result: proKLK7 act)
Cc1ccc2cc3cc(C(=O)NCCN4CCOCC4)oc3nc2c1	proKLK7 act 13 | KLK7 act conf 14 | EDANS interfere 13
CCOc1ccc2nc3sc(C(=O)N4CCOCC4)c(N)c3cc2c1	proKLK7 act 13 | KLK7 act conf inactive | EDANS interfere 6.6
COC(=O)[C@H](CC(C)C)N(CCc1cn(Cc2ccc(C)cc2)nn1)S(=O)(=O)c1ccc(F)cc1Br	none
COc1ccc(CNCC#CC2=CCCCC2)c(OC)c1	none
COc1ccc(CNC(=O)C[C@H]2C[C@H](C(=O)N3CCOCC3)[C@@]3(C)c4[nH]c5cc(-c6ccco6)ccc5c4CCN3C2=O)cc1OC	proKLK7 act 100 | KLK7 act conf 57 | EDANS interfere 64
CC(C)n1nnnc1C1(C)CCCCC(=O)N1Cc1cccc(C(F)(F)F)c1 (stereo not drawn)	none
CCOC(=O)CC[C@@H]1CC[C@]2(CCCN(C(=O)c3ccc4ccccc4n3)C2)O1	none
Cc1cc(=O)oc2c3c(cc(OCC(=O)NC(Cc4ccc(Cl)cc4)C(=O)O)c12)OC(C)(C)CC3 (stereo not drawn)	proKLK7 act 13 | KLK7 act conf inactive | EDANS interfere inactive
O=S(=O)(Nc1cccc(-c2cn3cccnc3n2)c1)c1ccc(F)cc1	proKLK7 act 58.5 | KLK7 act conf 14.4 | EDANS interfere 13.7
Cc1cc(=O)oc2c3c(cc(OCC(=O)N[C@@H](Cc4ccccc4)C(=O)O)c12)OC(C)(C)CC3	proKLK7 act 32 | KLK7 act conf 41 | EDANS interfere 25 | EDANS interf inactive
CC(=O)c1ccc(N2CCN(C(=O)c3ccco3)CC2)c(F)c1	none
COc1ccc(C#Cc2c(-c3ccccc3OC)oc3ccccc23)cc1	none
Cc1cc(C)c2cc3c(N)c(C(=O)N4CCOCC4)sc3nc2c1	proKLK7 act 19 | KLK7 act conf inactive | EDANS interfere inactive
Cc1c2c(n3c(nc4ccccc43)c1C#N)N(CCN(C)C)CC2	proKLK7 act 113.9 | KLK7 act conf inactive | EDANS interfere inactive
O=C(NCc1ccccc1)c1nc[nH]c1C(=O)NCc1ccccc1	none
N#Cc1cc2c(=O)n3ccccc3nc2n(CCCN2CCOCC2)c1=O	proKLK7 act 48 | KLK7 act conf 44 | EDANS interfere 40
COC(=O)c1ccc(CNC(=O)CCc2c[nH]c3ccccc23)cc1	none
COc1c2ccoc2nc2c(OC)c(OCC(O)C(C)(C)O)ccc12 (stereo not drawn)	proKLK7 act 21.8 | KLK7 act conf 40.8 | EDANS interfere 38.9
O=C(NC1CCCCN(Cc2cccc(C(F)(F)F)c2)C1=O)c1cccc(C(F)(F)F)c1 (stereo not drawn)	none
Cc1cc(=O)oc2cc(OCC(=O)c3ccccc3)ccc12	none
CCC(=O)c1cc2c(C)cc(=O)oc2c(C)c1OC(C)=O	proKLK7 act 453 | KLK7 act conf 804 | EDANS interfere 772
CCCCN1CCN(C(=O)C2CCCN(C(=O)c3ccc4c(c3)NC(=O)CS4)C2)CC1 (stereo not drawn)	none
O=C([C@@H]1C[C@H]1c1ccccc1)N1CC[C@H]2[C@H](CCCN2Cc2ccc(F)cc2)C1	none
Cc1cc(=O)oc2c3c(cc(OCC(=O)N[C@@H](C)C(=O)O)c12)OC(C)(C)CC3	proKLK7 act 64 | KLK7 act conf 62 | EDANS interfere 73

Screening data: PubChem BioAssay, The Scripps Research Institute Molecular Screening Center
